HT1080NT lethal: kills 2HG-producing HT-1080-NT fibrosarcoma cells | HT-1080-NT fibrosarcoma viability, CellTiter-Glo ATP luminescence, 48 h | Potency, µM (highest dose often 46.1 µM), inactives show at the highest dose activity, negative = less viability, most hits filed as cytotoxic | 1.6% of 360,000 active | AID 686970;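 also: NT is the 2HG producing partner of a matched IDH1 knockdown line; 0% = DMSO-treated cells and -100% = media-only wells without cells; nearly all actives have a fitted effect of over 55% in size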
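HT-1080-NT fibrosarcoma cells (2HG-overproducing), 750 cells/well in RPMI with 5% FBS, dosed after 2 h and incubated 48 h at 37C. CellTiter-Glo luminescence normalized to DMSO and no-cell wells; concentration-response curves fitted and classed.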
ATXN2 expr inh: inhibitors of ATXN2 expression; HEK-293 ATXN2-luciferase reporter, luminescence, 24 h; Potency, µM (doses to about 57 µM), inactives show top-dose activity change, negative = inhibition, most hits filed as inhibitors; 0.72% of 360,000 active; AID 1745845; also: % is scaled to controls: 0 for no effect and ±100 for the full control effect; nearly all actives have a fitted effect of over 55% in size
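ATXN2-luciferase reporter cells (luciferase flanked by upstream and downstream ATXN2 gene portions) were treated 24 h at 37 °C with compounds at up to 57 uM. SteadyGlo luminescence gave expression; GF-AFC fluorescence gave viability.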
KB-V1 cytotox: kills drug-selected multidrug resistant KB-V1 cells. KB-V1 MDR cells viability, CellTiter-Glo, 72 h. Potency, µM (highest dose often 46.1 µM), hits mostly cytotoxic. 3.4% of 400,000 active. AID 1347076; also: % is scaled to controls: 0 for no effect and ±100 for the full control effect; nearly all actives have a fitted effect of over 60% in size
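KB-V1 cells (P-gp-expressing MDR subline of KB-3-1) in phenol-red-free DMEM with 10% FBS were exposed to library compounds over a concentration series for 72 h at 37 degrees C. Viability read by CellTiter-Glo luminescence; concentration-effect curves fitted after normalization.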
ATXN viability: viability counter-screen for ATXN expression inhibitors | S2 cells (HEK-293 line with an ATXN2-luciferase reporter) viability, CellTiter-Fluor protease fluorescence, 24 h | Potency, µM (series often up to 56.7 µM), hits mostly cytotoxic | 0.49% of 400,000 active | AID 651635; also: nearly all actives have a fitted effect of over 40% in size
HT1080 IDH1KD tx: kills HT-1080 cells with IDH1 knockdown | HT-1080 IDH1 knockdown viability, ATP luminescence, 48 h | Potency, µM (series often up to 46.1 µM), inactives show top-dose activity, negative = toxicity, most hits filed as cytotoxic | 2% of 360,000 active;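 also: 0% = DMSO wells and -100% = cell-free medium wells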
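Viability of IDH1-knockdown HT-1080 fibrosarcoma cells was assessed by CellTiter-Glo after 48 h at 37 °C with titrated compound; concentration-effect curves were classified by fit quality and response size.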
KB-3-1 tox: kills parental KB-3-1 adenocarcinoma cells | KB-3-1 viability, CellTiter-Glo ATP luminescence, 72 h | Potency, µM (titrated, usually from 46.1 µM), usual class: cytotoxic | 1.4% of 400,000 active | AID 1347075; also: % is scaled to controls: 0 for no effect and ±100 for the full control effect; nearly all actives have a fitted effect of over 60% in size
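Screening of KB-3-1 cells (DMEM, 10% FBS, phenol-red free) ran from lowest to highest compound concentration; after 72 h at 37 °C viability was read luminescently and curves fitted.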
Starred values were filed as active, the others as inactive; i = inactive; ? = inconclusive; . = no result shown; ! = not confirmed by another sample; [ ] = remark or other dose. This is a sample that favours compounds with a hit; in the whole collection about 6.2% have one here. Calls follow the shape of the dose curve; as a rule, active = well fitted curve in the direction sought with a large enough effect; inconclusive = small, poorly fitted or top-dose-only effect, or another doubt; inactive = no such curve, though single readings can be large; an effect the other way counts as inactive or inconclusive. Potency is read from the fitted curve at half-maximal effect.

SMILES | HT1080NT lethal | ATXN2 expr inh | KB-V1 cytotox | ATXN viability | HT1080 IDH1KD tx | KB-3-1 tox
CC(C)CCNC(=O)c1cccc(S(=O)(=O)N2CCc3ccccc32)c1 | -4% | -9% | i | i | -26% | i
CC1=NN(C(C#N)c2ccc(F)cc2)C(c2ccccc2)C1 (configuration not stated) | 0% | 2% | i | i | -1% | i
O=C(c1ccco1)N1c2ccccc2Sc2ccccc21 | -9% | -9% | i | i | ? | i
CC(C)(C)NCCOCCOc1ccccc1-c1ccccc1 | 0% | -12% | 23µM* | i | -2% | i
Cc1ccc(CNC(=O)Cc2ccc(-c3ccccc3)cc2)cc1 | 4µM* | 0% | i | ? | 2.8µM* | i
CCCNC(=O)C[C@H]1C[C@H]2c3cc(NC(=O)Nc4ccc(F)cc4)ccc3O[C@H]2[C@@H](CO)O1 | 12% | -3% | i | i | 9% | i
COc1ccc(Cl)cc1NC(=O)CN(C)C(=O)CCc1nc2ccccc2c(=O)[nH]1 | -3% | . | i | i | -6% | i
COc1ccccc1CNC(=O)CCCCn1c(=O)c2ccccc2n(Cc2c(C)cc(C)cc2C)c1=O | . | 0% | ? | i | . | i
O=C(Nc1cccc(O)c1)c1ccc([N+](=O)[O-])cc1Cl | 2% | 53% | i | i | 8% | ?
O=C(Nc1ccc2oc(-c3ccncc3)nc2c1)c1cccs1 | 18% | -8% | i | i | 4% | i
CCSc1nn(CC(=O)Nc2cccc(CC)c2)c(N)c1S(=O)(=O)c1ccccc1 | . | ? | i | ? | . | ?
CCOC(=O)c1[nH]c(C)c(C(=O)Nc2ccc(F)cc2)c1C | -16% | 1% | i | i | -9% | i
O=C(NCc1cccnc1)Nc1ccc(Br)cc1 | 13% | 14% | i | i | 18% | i
COc1ccccc1OCC(O)Cn1c(=N)n(CCN2CCCCC2)c2ccccc21 (configuration not stated) | ? | -29% | i | ? | ? | ?
CC(=O)c1ccc(Nc2cc(C)nc3ccccc23)cc1 | ? | -17% | ? | ? | 12µM* | ?
COC1=CC(=O)C=C(OC)C1=O | 18µM* | 5.6µM* | i | ? | ? | ?
O=S(=O)(Nc1cccc2ccccc12)c1cccs1 | 2% | 29% | i | i | -1% | i
O=C(NC(c1ccc2ccccc2n1)c1cccs1)C1CCN(Cc2cccc(C(F)(F)F)c2)CC1 (configuration not stated) | ? | 0% | ? | ? | 16µM* | ?
CCOc1ccccc1NC(=O)C(Sc1nnc2ccccn12)c1ccccc1 (configuration not stated) | 1% | -5% | ? | i | 1% | i
CCOC(=O)C1CCCN(C(=O)c2ccc3sccc3c2)CC1 (configuration not stated) | 14% | 0% | ? | ? | 2% | i
O=c1[nH]nc(OCCCc2ccc(Cl)cc2)c(NCc2cccnc2)c1Br | . | 24µM* | . | . | . | .
COc1ccc(NC(=O)c2cnc(N3CCOCC3)c3ccccc23)cc1OC | . | . | i | . | . | i
CN(CCCC(=O)O)c1ccc(N=Nc2ccc([N+](=O)[O-])cc2)cc1 | -4% | . | i | 14µM* | -22% | ?
CC1=CC(C)C(/C=N/n2cnnc2)C(C)C1 (configuration not stated) | 5% | -1% | i | i | 5% | i
CCOC(=O)c1[nH]c(C)c(C(=O)Nc2ccc(C)cc2C)c1C | ? | 4% | 3.7µM* | i | 12µM* | 2.6µM*
SMILES | HT1080NT lethal | ATXN2 expr inh | KB-V1 cytotox | ATXN viability | HT1080 IDH1KD tx | KB-3-1 tox
COc1cc(C)c(C(=O)CC(=O)c2c(C)cc(OC)cc2C)c(C)c1 | -14% | 25µM* | i | i | ? | i
O=C(C[C@H]1C(=O)N(CCc2ccccc2)C[C@@H]1Cc1ccccc1)Nc1ccccc1 | 1% | -26% | 21µM*! | ? | -12% | ?
C=C1CC2C3CCC4=CC(=O)C=C[C@]4(C)[C@@]3(F)[C@@H](O)C[C@]2(C)[C@@]1(O)C(=O)COC(C)=O (some centres not stated) | . | . | . | i | . | .
N/C(Cc1ccc([N+](=O)[O-])cc1)=N\OC(=O)C(c1ccccc1)c1ccccc1 | 18µM* | ? | i | . | ? | i
COc1cccc(-c2cc(C(=O)Nc3cc(OC)c(OC)c(OC)c3)no2)c1 | ? | -38% | 3.7µM* | i | ? | ?
Cc1ccc(S(=O)(=O)CCC(=O)Nc2cccc(S(=O)(=O)N3CCCCCC3)c2)cc1 | 3% | -6% | 9.2µM* | ? | 7% | ?
O=C1c2cccc3cccc(c23)C(=O)N1OS(=O)(=O)c1ccc(Cl)cc1 | -15% | -7% | i | i | 12% | i
O=C(CCS(=O)(=O)c1ccc(Br)cc1)N1CCN(c2ccc(Cl)cc2)CC1 | 14% | -21% | 5.8µM* | i | 0% | i
Cc1ccc(O)c(-c2ccnc3cc(-c4ccc(Cl)cc4)nn23)c1 | . | 2% | i | i | . | i
CC(=O)NC(=O)c1ccc(-c2ccc(Cl)cc2)o1 | 24% | 0% | 8.2µM* | i | 20% | ?
CCCCCn1c(NC(=O)c2ccco2)c(S(=O)(=O)c2ccc(C)cc2)c2nc3ccccc3nc21 | ? | -19% | 18µM* | i | ? | i
C=CCn1c(=O)c(C(=O)NCCc2ccccc2)c(O)c2ccccc21 | -21% | -9% | 21µM* | i | -1% | i
Cc1ccc(NNC(=O)c2ccno2)c(C)c1 | 5.8µM* | ? | i | i | 7.3µM* | i
O=C(Nc1nc2cc3c(cc2s1)OCCO3)c1ccc([N+](=O)[O-])o1 | ? | 17% | ? | i | ? | 3.3µM*
Cc1[nH]c(=S)[nH]c(=O)c1CCOc1ccccc1 | -17% | -2% | ? | i | -3% | ?
COc1ccc(-c2c[n+]3c(n2-c2ccc(C)cc2)CCCCC3)cc1 | ? | ? | ? | ? | ? | 1.8µM*
C=C[C@@H]1c2cc(C)ccc2N(S(=O)(=O)c2ccc(C)cc2)[C@H](c2ccc(OC(C)=O)cc2)C1(C#N)C#N | 7.3µM* | 25µM* | 7.3µM* | ? | 6.5µM* | 6.5µM*!
Cc1c(C(=O)Oc2cccc3cccnc23)oc2ccccc12 | 23µM* | -12% | i | i | 23µM* | i
CNc1ccc(Br)cc(C(=O)/C=C/c2ccc(OC)cc2OC)c1=O | -7% | 3% | ? | i | -17% | i
COc1cc2ccccc2ccc1=NO | -10% | ? | 16µM* | ? | -16% | ?

High-throughput results as filed in PubChem BioAssay.
